Data taken from the supplement of paper PMC7156485.
± gives the standard deviation of the averaged measurements.

What was measured:
Details in all cases: concentration: 10 µM; 24 h
[1] = tested on: HCC1569; experiment: cell number relative to DMSO (% of DMSO); higher = more cells (less growth inhibition / toxicity)
In short: (§1)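 H1.0 nuclear intensity or cell number is stated as percent of the plate control, based on the median of replicates, and HCC1569 values were smoothed for positional effects. These came from HCC1569 and TDF cells treated with compounds at 10 µM for 24 h at 37 °C in triplicate, then fixed in 3.7% formaldehyde and stained with a rabbit anti-H1.0 antibody, an AlexaFluor 647 secondary and DAPI.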

[2] = tested on: TDF; experiment: as above
In short: as §1

[3] = tested on: TDF; experiment: H1.0 immunofluorescence intensity relative to DMSO (% of DMSO); higher = stronger H1.0 induction, active = 120 or more
In short: as §1

[4] = tested on: HCC1569; experiment: H1.0 immunofluorescence intensity relative to DMSO (% of DMSO); higher = stronger H1.0 induction, active = 140 or more
In short: as §1
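For H1.0 immunofluorescence intensity relative to DMSO in this document: TDF is a line of transformed human dermal fibroblasts of mesenchymal origin.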
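For cell number relative to DMSO in this document: TDF denotes transformed human dermal fibroblasts of mesenchymal origin.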

Structure (SMILES) | cell number [1] | cell number [2] | H1.0 immunofluorescence intensity [3] | H1.0 immunofluorescence intensity [4]
Oc1cc(O)cc(C=Cc2ccc(O)c(O)c2)c1 [Piceatannol] | 90.4 ± 5.3 | 93.7 ± 4.5 | 97.2 (inactive) | 114 (inactive)
CC(Cc1ccc(O)c(O)c1)(NN)C(=O)O.O (stereo not given) [Carbidopa.H2O] | 103 | 107 | 99.8 (inactive) | 104 (inactive)
CCC1C(=O)OCC1Cc1cncn1C.Cl (single isomer, unassigned; (+)) [(+)-Pilocarpine hydrochloride] | 97.7 | 93.1 | 102 (inactive) | 101 (inactive)
CCCCCCCCCCCCCCCC(=O)NCC(COP(=O)([O-])OCC[N+](C)(C)C)OC (racemic) [rac-2-Methoxy-3-hexadecanamido-1-propylphosphocholine] | 75.4 | 65 | 185 (active) | 142 (active)
COc1ccc(C2OCC3C(c4ccc(OC)c(OC)c4)OCC23)cc1OC (stereo not given) [Eudesmine] | 102 | 104 | 97.6 (inactive) | 107 (inactive)
C[N+](C)(C)CC(O)CC(=O)[O-].Cl (racemic) | 102 | 120 | 97.1 (inactive) | 90.1 (inactive)
O=C(O)c1ccc(SC2=NS(=O)(=O)c3ccccc32)cc1 [4-((1,1-dioxidobenzo[d]isothiazol-3-yl)thio)benzoic acid] | 100 | 107 | 93.5 (inactive) | 98.7 (inactive)
CCOC(=O)C1=C(C)NC(C)=C(C(=O)OC)C1c1cccc(Cl)c1Cl (stereo not given) [Felodipine] | 102 ± 2.2 | 117.1 ± 0.85 | 86.3 (inactive) | 97.5 (inactive)
O=c1[nH]c(=O)n([C@H]2C[C@H](O)[C@@H](CO)O2)cc1/C=C/Br [(E)-5-(2-Bromovinyl)-2'-deoxyuridine] | 104 | 100 | 97.3 (inactive) | 87.7 (inactive)
CN(C)CCCN1c2ccccc2Sc2ccc(Cl)cc21.Cl [Chlorpromazine.HCl] | 96.5 | 99.7 | 106 (inactive) | 113 (inactive)
